# Measured values taken from the supplement of paper PMC10477191.
# ± gives the standard deviation of the averaged measurements.
# Tested on: Drosophila ezoana antennal basiconic sensillum ab10
# Assay: odor-evoked OSN spike response (post minus pre-stimulus); higher = stronger neuronal excitation
# Conditions: odor dilution: 10^-4
# Procedure: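 Single sensillum recordings from antennal basiconic sensilla of D. ezoana. A 500 ms pulse of odorant (10^-4 in mineral oil or DMSO) was delivered; the response is the change in action potential frequency between the 1 s pre- and post-stimulus windows (spikes/s).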
row,SMILES,odor-evoked OSN spike response [spikes/s]
1,CC(C)=O [acetone],76.3 ± 21
